Assay results as given in the supplement of paper PMC10849652.
Targets with a hit are over-represented here; the source holds about 7,900 in all. About 0.6% of all pairs of compound and target were hits. A number with no mark means an inactive call.

Columns and labels:
Assay in all cases: log2 fold change, soluble protein after heating vs DMSO (PISA); higher = thermal stabilisation; K562 cells, 10 uM, 30 min; active = over 0.2 and 3.5 SD of the protein, either way, in both replicates (recomputed)
[1] = compound: Cc1ccc(NC(=O)c2ccc(CN3CC[C@H](N(C)C)C3)c(C(F)(F)F)c2)cc1Nc1nccc(-c2cncnc2)n1 [bafetinib]
Summary of the method: (§1)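 K562 cells at 2×10^6 cells/mL were treated with 10 μM compound for 30 min. Aliquots were heated for 3 min across 48°C-58°C, pooled, and extracted in PBS with 0.5% NP-40 at 4°C; soluble protein was the supernatant after 21,000xg for 90 min. Soluble protein was quantified by TMTpro 16plex LC-MS/MS with channel sums equalised, and reported as log2 fold change in thermal stability against DMSO controls, with values from duplicates.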

[2] = compound: Cc1cccc(CC(=O)N2CCc3c2ccc(-c2cn(C)c4ncnc(N)c24)c3F)n1
Summary of the method: as §1

[3] = compound: Cc1cn(-c2cc(NC(=O)c3ccc(C)c(Nc4nccc(-c5cccnc5)n4)c3)cc(C(F)(F)F)c2)cn1 [nilotinib]
Summary of the method: as §1

[4] = compound: Cc1nc(Nc2n[nH]c3c2CN(C(=O)N[C@H](CN(C)C)c2ccccc2)C3(C)C)c2sccc2n1
Summary of the method: as §1

[5] = compound: Cc1nc(Nc2ncc(C(=O)Nc3c(C)cccc3Cl)s2)cc(N2CCN(CCO)CC2)n1 [dasatinib]
Summary of the method: as §1

[6] = compound: Cc1ncc(-c2ccnc(Nc3ccc(S(C)(=O)=O)cc3)n2)n1C(C)C
Summary of the method: as §1

[7] = compound: Cn1cc(-c2ccc3c(c2)CCN3C(=O)Cc2cccc(C(F)(F)F)c2)c2c(N)ncnc21
Summary of the method: as §1

[8] = compound: Cn1cc(-c2ccc3nnc(C(F)(F)c4ccc5ncccc5c4)n3n2)cn1
Summary of the method: as §1

[9] = compound: Cn1cncc1[C@@](N)(c1ccc(Cl)cc1)c1ccc2c(c1)c(-c1cccc(Cl)c1)cc(=O)n2C [tipifarnib]
Summary of the method: as §1

[10] = compound: FC(F)(F)c1ccc(/C=C/c2nc(COc3ccc(CCCCn4ccnn4)cc3)co2)cc1 [mubritinib]
Summary of the method: as §1

[11] = compound: NC(=O)Nc1cc(-c2cccc(F)c2)sc1C(=O)N[C@H]1CCCNC1
Summary of the method: as §1

[12] = compound: NC(=O)c1cnc(N[C@@H]2CCCC[C@@H]2N)nc1Nc1cccc(-n2nccn2)c1
Summary of the method: as §1

[13] = compound: NC1(c2ccc(-c3nc4ccn5c(=O)[nH]nc5c4cc3-c3ccccc3)cc2)CCC1
Summary of the method: as §1

[14] = compound: NCC(=O)Nc1ccc(-n2nc(C(F)(F)F)cc2-c2ccc3c(ccc4ccccc43)c2)cc1
Summary of the method: as §1

[15] = compound: Nc1ccccc1NC(=O)c1ccc(CNC(=O)OCc2cccnc2)cc1 [entinostat]
Summary of the method: as §1

[16] = compound: O=C(CCCCCCC(=O)Nc1ccccc1)NO [vorinostat]
Summary of the method: as §1

[17] = compound: O=C(CCCCCCNC(=O)c1cnc(N(c2ccccc2)c2ccccc2Cl)nc1)NO [citarinostat]
Summary of the method: as §1

[18] = compound: O=C(O)c1ccc2c(c1)nc(Nc1cccc(Cl)c1)c1ccncc12 [silmitasertib]
Summary of the method: as §1

[19] = compound: O=C1NC(=O)C(c2cnc3ccccn23)=C1c1cn2c3c(cc(F)cc13)CN(C(=O)N1CCCCC1)CC2
Summary of the method: as §1

[20] = compound: c1cc(OCCN2CCCCC2)cc(-c2n[nH]c3ccc(-c4nnc[nH]4)cc23)c1
Summary of the method: as §1

UniProt Q13428, sequence (Q13428 whole entry, looked up): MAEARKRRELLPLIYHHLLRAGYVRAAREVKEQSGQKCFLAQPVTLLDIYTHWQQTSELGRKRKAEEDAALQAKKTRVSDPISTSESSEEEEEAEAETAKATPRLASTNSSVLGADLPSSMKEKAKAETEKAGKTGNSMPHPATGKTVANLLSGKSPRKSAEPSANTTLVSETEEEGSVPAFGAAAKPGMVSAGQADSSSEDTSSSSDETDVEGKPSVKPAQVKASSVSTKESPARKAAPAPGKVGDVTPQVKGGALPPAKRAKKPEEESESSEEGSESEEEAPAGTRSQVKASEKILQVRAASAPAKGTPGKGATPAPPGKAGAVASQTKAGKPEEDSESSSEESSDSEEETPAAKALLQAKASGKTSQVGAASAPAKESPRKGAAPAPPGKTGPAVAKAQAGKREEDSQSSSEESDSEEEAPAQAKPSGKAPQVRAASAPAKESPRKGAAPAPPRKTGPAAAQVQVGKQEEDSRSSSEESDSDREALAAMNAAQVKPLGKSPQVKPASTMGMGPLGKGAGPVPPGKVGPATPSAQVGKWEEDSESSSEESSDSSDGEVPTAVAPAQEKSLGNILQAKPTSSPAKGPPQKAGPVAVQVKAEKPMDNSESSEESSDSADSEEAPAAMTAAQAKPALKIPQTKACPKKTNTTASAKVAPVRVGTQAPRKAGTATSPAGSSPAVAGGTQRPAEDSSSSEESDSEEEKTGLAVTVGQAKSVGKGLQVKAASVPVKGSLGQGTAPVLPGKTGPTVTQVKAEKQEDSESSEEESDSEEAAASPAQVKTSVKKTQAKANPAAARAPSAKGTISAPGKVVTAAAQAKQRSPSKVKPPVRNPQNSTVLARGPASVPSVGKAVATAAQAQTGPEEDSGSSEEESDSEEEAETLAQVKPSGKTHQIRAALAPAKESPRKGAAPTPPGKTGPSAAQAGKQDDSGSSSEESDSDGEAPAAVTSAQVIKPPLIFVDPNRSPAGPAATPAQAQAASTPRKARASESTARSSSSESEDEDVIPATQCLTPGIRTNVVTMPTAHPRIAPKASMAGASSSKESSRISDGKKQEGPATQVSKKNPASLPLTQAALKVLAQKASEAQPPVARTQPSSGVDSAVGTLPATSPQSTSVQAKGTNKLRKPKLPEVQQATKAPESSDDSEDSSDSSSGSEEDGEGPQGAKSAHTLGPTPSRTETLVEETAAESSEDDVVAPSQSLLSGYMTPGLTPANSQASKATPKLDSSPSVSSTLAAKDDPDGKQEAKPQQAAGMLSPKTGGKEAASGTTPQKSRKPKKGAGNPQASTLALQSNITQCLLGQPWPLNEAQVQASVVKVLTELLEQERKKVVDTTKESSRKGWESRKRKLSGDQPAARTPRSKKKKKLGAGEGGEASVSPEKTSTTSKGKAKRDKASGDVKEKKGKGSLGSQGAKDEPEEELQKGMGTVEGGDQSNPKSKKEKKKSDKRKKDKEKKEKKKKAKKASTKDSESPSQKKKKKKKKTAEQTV
UniProt Q96JI7, sequence (Q96JI7 whole entry, looked up): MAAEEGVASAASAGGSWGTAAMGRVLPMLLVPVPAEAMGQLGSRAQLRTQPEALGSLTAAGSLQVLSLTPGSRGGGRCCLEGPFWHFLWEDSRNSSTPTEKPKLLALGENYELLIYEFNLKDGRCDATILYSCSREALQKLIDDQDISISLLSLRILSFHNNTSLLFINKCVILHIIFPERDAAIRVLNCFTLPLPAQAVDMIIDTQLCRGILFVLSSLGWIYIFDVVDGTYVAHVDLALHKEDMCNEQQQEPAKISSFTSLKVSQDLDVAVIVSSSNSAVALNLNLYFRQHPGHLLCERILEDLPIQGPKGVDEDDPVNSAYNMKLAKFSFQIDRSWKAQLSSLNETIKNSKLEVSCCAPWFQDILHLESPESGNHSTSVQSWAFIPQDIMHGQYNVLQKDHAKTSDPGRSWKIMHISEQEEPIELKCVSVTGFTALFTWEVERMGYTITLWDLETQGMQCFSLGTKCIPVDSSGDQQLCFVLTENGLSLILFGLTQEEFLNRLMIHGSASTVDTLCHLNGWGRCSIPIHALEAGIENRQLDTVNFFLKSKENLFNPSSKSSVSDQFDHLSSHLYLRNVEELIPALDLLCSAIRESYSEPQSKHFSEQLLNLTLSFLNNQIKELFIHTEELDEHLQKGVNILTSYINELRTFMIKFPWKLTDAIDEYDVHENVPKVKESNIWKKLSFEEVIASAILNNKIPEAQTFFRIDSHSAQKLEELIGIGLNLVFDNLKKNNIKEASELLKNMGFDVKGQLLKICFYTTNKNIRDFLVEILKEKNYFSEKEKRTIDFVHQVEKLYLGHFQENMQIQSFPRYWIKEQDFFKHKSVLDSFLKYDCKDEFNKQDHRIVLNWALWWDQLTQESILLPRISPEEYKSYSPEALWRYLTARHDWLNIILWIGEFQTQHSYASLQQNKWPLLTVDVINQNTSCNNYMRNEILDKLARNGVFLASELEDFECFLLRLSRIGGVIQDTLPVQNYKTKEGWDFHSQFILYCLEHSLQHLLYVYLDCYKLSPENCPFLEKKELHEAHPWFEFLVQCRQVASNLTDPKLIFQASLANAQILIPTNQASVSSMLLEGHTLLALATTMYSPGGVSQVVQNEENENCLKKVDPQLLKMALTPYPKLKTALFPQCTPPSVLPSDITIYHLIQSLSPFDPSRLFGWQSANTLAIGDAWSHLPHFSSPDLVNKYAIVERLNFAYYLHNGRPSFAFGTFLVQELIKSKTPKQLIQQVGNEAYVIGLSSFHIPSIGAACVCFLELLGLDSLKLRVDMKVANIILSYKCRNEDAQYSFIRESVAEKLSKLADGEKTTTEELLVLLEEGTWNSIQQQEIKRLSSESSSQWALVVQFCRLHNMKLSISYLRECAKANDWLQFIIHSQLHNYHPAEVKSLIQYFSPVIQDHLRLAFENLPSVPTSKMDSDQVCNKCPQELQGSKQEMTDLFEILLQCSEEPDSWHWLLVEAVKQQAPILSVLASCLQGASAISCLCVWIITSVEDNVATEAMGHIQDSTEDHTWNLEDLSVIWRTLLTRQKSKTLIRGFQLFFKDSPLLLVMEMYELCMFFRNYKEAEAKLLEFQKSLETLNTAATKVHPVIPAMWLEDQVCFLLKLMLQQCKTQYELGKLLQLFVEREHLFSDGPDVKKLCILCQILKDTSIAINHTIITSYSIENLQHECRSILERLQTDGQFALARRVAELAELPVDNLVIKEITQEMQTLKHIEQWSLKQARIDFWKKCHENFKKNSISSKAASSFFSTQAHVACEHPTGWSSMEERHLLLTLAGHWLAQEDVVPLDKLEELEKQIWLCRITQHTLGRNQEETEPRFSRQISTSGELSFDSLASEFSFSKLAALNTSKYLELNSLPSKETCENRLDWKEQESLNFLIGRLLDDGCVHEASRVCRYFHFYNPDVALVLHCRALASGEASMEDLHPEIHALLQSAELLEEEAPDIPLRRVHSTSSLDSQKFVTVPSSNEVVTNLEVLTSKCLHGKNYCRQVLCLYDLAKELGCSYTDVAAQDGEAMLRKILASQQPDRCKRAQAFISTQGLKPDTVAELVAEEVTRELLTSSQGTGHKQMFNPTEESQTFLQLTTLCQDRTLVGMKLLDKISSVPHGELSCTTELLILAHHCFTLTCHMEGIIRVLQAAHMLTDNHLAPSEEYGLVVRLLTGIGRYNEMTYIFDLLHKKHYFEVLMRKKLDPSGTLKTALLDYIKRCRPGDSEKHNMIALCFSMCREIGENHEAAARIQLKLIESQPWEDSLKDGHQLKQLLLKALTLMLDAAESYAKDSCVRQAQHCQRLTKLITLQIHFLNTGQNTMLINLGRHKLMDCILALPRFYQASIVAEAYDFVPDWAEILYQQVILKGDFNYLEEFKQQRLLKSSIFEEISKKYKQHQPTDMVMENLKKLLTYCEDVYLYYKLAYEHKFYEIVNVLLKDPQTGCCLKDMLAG
UniProt Q13043, sequence (Q13043 whole entry, looked up): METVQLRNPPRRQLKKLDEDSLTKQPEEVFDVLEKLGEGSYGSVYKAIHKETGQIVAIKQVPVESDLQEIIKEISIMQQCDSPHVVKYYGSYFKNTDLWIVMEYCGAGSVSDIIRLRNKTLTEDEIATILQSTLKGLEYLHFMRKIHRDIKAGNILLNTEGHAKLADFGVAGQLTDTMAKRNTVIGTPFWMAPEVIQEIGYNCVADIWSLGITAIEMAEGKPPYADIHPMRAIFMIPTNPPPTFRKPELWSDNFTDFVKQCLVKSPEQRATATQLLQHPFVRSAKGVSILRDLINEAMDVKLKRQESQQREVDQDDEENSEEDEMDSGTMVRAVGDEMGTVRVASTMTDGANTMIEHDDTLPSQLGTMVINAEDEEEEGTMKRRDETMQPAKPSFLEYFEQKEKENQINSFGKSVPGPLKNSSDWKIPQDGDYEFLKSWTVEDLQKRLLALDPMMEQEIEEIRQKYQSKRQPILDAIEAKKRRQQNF
UniProt Q9Y5W9, sequence (Q9Y5W9 whole entry, looked up): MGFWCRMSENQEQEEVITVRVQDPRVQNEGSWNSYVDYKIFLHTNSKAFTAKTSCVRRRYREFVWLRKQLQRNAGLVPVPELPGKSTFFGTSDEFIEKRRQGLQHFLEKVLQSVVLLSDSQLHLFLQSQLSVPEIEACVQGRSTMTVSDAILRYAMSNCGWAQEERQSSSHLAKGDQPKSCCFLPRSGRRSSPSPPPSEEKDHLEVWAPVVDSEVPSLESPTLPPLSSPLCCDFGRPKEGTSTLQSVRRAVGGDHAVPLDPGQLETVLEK
UniProt Q8WU79, sequence (Q8WU79 whole entry, looked up): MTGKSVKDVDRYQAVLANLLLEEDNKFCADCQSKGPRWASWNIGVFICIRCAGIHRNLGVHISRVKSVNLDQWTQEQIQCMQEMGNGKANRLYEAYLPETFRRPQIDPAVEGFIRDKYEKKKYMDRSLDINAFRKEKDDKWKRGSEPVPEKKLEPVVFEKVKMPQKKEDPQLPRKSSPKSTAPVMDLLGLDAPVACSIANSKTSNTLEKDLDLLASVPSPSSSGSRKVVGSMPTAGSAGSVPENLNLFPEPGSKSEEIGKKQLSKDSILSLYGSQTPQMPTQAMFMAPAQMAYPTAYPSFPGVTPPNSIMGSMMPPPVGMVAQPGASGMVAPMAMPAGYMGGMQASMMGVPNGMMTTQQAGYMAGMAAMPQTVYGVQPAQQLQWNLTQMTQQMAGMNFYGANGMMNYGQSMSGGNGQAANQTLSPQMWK

Row | Target | log2 fold change [1] | log2 fold change [2] | log2 fold change [3] | log2 fold change [4] | log2 fold change [5] | log2 fold change [6] | log2 fold change [7] | log2 fold change [8] | log2 fold change [9] | log2 fold change [10] | log2 fold change [11] | log2 fold change [12] | log2 fold change [13] | log2 fold change [14] | log2 fold change [15] | log2 fold change [16] | log2 fold change [17] | log2 fold change [18] | log2 fold change [19] | log2 fold change [20]
1 | SMAP2 (UniProt Q8WU79) | 0.01 | -0.025 | -0.078 | -0.039 | -0.135 | 0.044 | -0.022 | -0.004 | -0.014 | 0.018 | -0.013 | 0.024 | -0.043 | -0.069 | -0.01 | 0.002 | 0.056 | 0.06 | -0.122 | -0.028
2 | TBC1D15 isoform 3 (UniProt Q8TC07) | -0.026 | 0.059 | -0.116 | -0.098 | -0.133 | -0.004 | -0.052 | 0.011 | -0.134 | 0.054 | -0.013 | -0.086 | -0.202 | -0.033 | 0.118 | 0.101 | 0.036 | 0.071 | -0.008 | -0.059
3 | SNX11 (UniProt Q9Y5W9) | -0.259 | 0.081 | -0.033 | -0.108 | -0.022 | -0.44 (active) | 0.077 | 0.002 | 0.178 | -0.015 | -0.052 | -0.277 | -0.378 (active) | -0.052 | 0.097 | 0 | 0.233 | 0.025 | -0.023 | -0.072
4 | STK4 (UniProt Q13043) | -0.053 | -0.027 | -0.003 | 0.143 | -0.052 | -0.016 | 0.005 | 0 | 0.039 | -0.028 | 0.248 (active) | -0.031 | -0.1 | 0.006 | -0.041 | 0.011 | 0.064 | -0.015 | -0.031 | -0.122
5 | SNX3 (UniProt O60493) | 0.01 | 0.032 | -0.034 | 0.035 | -0.163 | -0.339 (active) | -0.03 | 0.001 | 0.019 | -0.108 | -0.014 | -0.241 | -0.19 | -0.001 | 0.025 | 0.105 | 0.048 | 0.132 | -0.037 | -0.116
6 | SNX5 (UniProt Q9Y5X3) | -0.154 | 0.11 | -0.078 | 0.006 | -0.169 | -0.314 | 0.05 | 0.001 | -0.027 | 0.082 | -0.022 | -0.275 | -0.332 (active) | -0.037 | 0.078 | 0.108 | 0.09 | -0.061 | -0.006 | -0.11
7 | SPG11 (UniProt Q96JI7) | -0.493 | -0.584 | -0.015 | 0.117 | 0.065 | -0.006 | -0.051 | 0.146 | 0.258 | -0.009 | -0.395 | -0.138 | 0.145 | -0.293 | -0.25 | -0.638 | -0.233 | 0.01 | 0.041 | -0.219
8 | TCOF1 isoform 4 (UniProt Q13428) | -0.037 | -0.012 | -0.022 | 0.045 | 0.048 | -0.034 | -0.046 | -0.014 | 0.022 | 0.025 | 0.131 | -0.065 | -0.014 | -0.013 | -0.015 | -0.026 | -0.002 | 0.002 | 0.045 | -0.112
